This is part of a sample that, as a whole, favours compounds with a hit. Of some 83,000 tested, about 20% had one in any assay.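 Values shown are percent growth following 48 h exposure of cells in 96-well plates to a single concentration of compound; below 10 was considered active.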 Values without a mark were called inactive. The source made the active and inactive calls.
test system: OVCAR-5 ovarian; experiment: NCI-60 one-dose screen, 48 h (100 = growth as untreated, 0 = no growth, -100 = all killed); conditions: 10 µM unless noted

Structure (SMILES) | growth
CCOC(=O)C1=C(C)N=C2Sc3cccc(OC)c3N2[C@H]1c1ccccn1 | 110%
CNC(=O)c1cc(Oc2cccc3nc(Nc4ccc(Oc5ccccc5)cc4)ccc23)ccn1 | 83.4%
COc1ccc(-c2nc(N)ncc2Oc2ccccc2OC)c(O)c1 | 60.2%
CSc1nc2ncncc2[nH]1 | 93.9%
Nc1c2c(c(O)c3c1=C(CO)C=N3)=NCCS2=O (stereo unspecified) | -61.6% (active)
CC(C)=CCc1cc2c(cc1O)C1=C(C(=O)C3=C(NCCS3(=O)=O)C1=O)C(C=C(C)C)O2 (stereo unspecified) | 154%
CC/C=C\C[C@H]1C/C=C2/C(=O)C=C[C@@H]2C/C=C\CCCC(=O)O1 | 21.7%

test system: OVCAR-4 ovarian; experiment: as above; conditions: 10 µM unless noted

Structure (SMILES) | growth
CO/C=C/C(=O)c1cc2cnc3c(=N)cc(NC(=O)C(C)C)c([nH]1)c23 | -10.7% (active)
Cc1cc2c(-c3nc4ccccn4c3Nc3cccc4ccccc34)c(O)c(O)cc2c(O)c1-c1c(C)cc2c(-c3nc4ccccn4c3Nc3cccc4ccccc34)c(O)c(O)cc2c1O | 56%
Cc1cc(N2CCOCC2)nc(N(CCNc2ccnc3cc(Cl)ccc23)Cc2cccs2)n1 | 14.2%
CCCCCCCC(=O)SCC/C=C/[C@@H]1CC(=O)NCc2cc(ccn2)C2=N[C@@](C)(CS2)C(=O)N[C@@H](C(C)C)C(=O)O1 | 10.9%
Cc1sc2c(c1C)c(=O)nc1c(-c3nc4ccccc4s3)n[nH]n12 | 99.6%
CC(C)(C)CC(C)(C)Nc1c(-c2c(O)c3ccccc3oc2=O)nc2c(Cl)cc(C(F)(F)F)cn12 | 100%
CCOc1cccc(/C=N/NC(=O)c2ccccc2Nc2ccnc(C(F)(F)F)c2)c1O | 25%
Cc1cc2c(-c3nc4ccccn4c3NC3CCCCC3)c(O)c(O)cc2c(O)c1-c1c(C)cc2c(-c3nc4ccccn4c3NC3CCCCC3)c(O)c(O)cc2c1O | 27.4%
C=CCC(=O)N[C@H](/C=C/C(=O)O)Cc1ccc(-c2cc(Cl)cc(Cl)c2)cc1 | 98.6%
CN1CCN(c2nc(NCCNc3ccnc4cc(Cl)ccc34)c3ccccc3n2)CC1 | -0.851% (active)
C[C@@H](C[C@H](CCO)c1cc(C(F)(F)F)cc(C(F)(F)F)c1)c1ccc2ccccc2c1 | 94.6%
C=C1C(=O)O[C@H]2[C@H]1CC/C(Cn1cc(-c3cc(C)c(C)cc3C)nn1)=C\CC[C@@]1(C)O[C@@H]21 | -94.3% (active)
COc1ccc2c(CCCc3ccc(Cl)cc3Cl)c3[n+](cc2c1OC)CCc1cc2c(cc1-3)OCO2 | 20.5%
CCN1CCN(c2cc(C)nc(N(CCCNc3ccnc4cc(Cl)ccc34)Cc3ccc4c(c3)OCO4)n2)CC1 | 27.7%
O=C1CC(c2ccc(Cl)cc2)c2ncn(-c3cccc(Cl)c3)c2N1 (stereo unspecified) | 87.2%
Cc1ccccc1Nc1nc2nonc2nc1Nc1cccc(C)c1C | 30.3%
Fc1ccc(NCc2cn(-c3ccccc3)nc2-c2ccc(OCc3ccccc3)cc2)cc1Cl | 97.5%
CCCCCCCC(=O)SCC/C=C/[C@@H]1CC(=O)NCc2cccc(n2)C2=N[C@@](C)(CS2)C(=O)N[C@@H](C(C)C)C(=O)O1 | 18.3%
COC(=O)C1CCc2sc3ncnc(Nc4cn[nH]c4C(=O)Nc4ccc(CN5CCN(C)CC5)cc4)c3c21 (stereo unspecified) | 23.5%
C=CC(=O)N(C)[C@H]1C[C@H]2OC(C)(C1OC)n1c3ccccc3c3c4c(c5c6ccccc6n2c5c31)C(=O)NC4 (stereo partly specified) | 42.2%

Structure (SMILES) | growth
Cc1cc(N(CCNc2ccnc3cc(Cl)ccc23)Cc2ccc3c(c2)OCO3)nc(N2CCN(C)CC2)n1 | 36%
CN1CCN(CCCOc2cccc3nc(Nc4ccc(Cl)c(C(F)(F)F)c4)ccc23)CC1 | 42.1%
Nc1c2c(c(O)c3c1=C(CO)C=N3)=NCCS2 | -95.3% (active)
Cc1cc(O)c2c(c1)C1OC(=O)CCCCCN1C1=C2C(=O)c2cccc(OC3CC(O)C(O)C(C)O3)c2C1=O (stereo unspecified) | 90.2%
CC1(C=O)NC(=O)NC1=O (stereo unspecified) | 110%
COc1ccc(Nc2ncccc2NC(=O)c2cn(Cc3cccc(Oc4ccccc4)c3)nn2)cc1 | 78.7%
OCCNC(=S)Nc1ccc(-c2nc(N3C[C@H]4CC[C@@H](C3)O4)c3cccn3n2)cc1 | -7.17% (active)
O=C(c1ccccc1)C(c1ccccc1)N1CCOCC1 (stereo unspecified) | 108%
NN1C(=O)CSC1=S | 105%
CC12O[C@H](C[C@@H](OC(=O)CCC(=O)O)[C@H]1O)n1c3ccccc3c3c4c(c5c6ccccc6n2c5c31)C(=O)NC4=O | 68%
C=C1[C@@H](O)C[C@H]2C(C)(C)C[C@H](Cl)C[C@]2(C)[C@H]1C[C@H](O)[C@H]1CC(=O)NC1=O | -36.3% (active)
COC(=O)[C@H](Cc1ccccc1)NC(=O)[C@@H](OC)[C@@H]1Cc2cc3cc(OC4CC(OC5CC(O)C(O)C(C)O5)C(O)C(C)O4)c(C)c(O)c3c(O)c2C(=O)[C@H]1OC1CC(OC2CC(OC3CC(C)(O)C(O)C(C)O3)C(O)C(C)O2)C(O)C(C)O1 (stereo partly specified) | 1.44% (active)
CCOC(=O)C1=C(C)N=C2Sc3cccc(OC)c3N2[C@H]1c1ccccn1 | 96.3%
CNC(=O)c1cc(Oc2cccc3nc(Nc4ccc(Oc5ccccc5)cc4)ccc23)ccn1 | 52.1%
COc1ccc(-c2nc(N)ncc2Oc2ccccc2OC)c(O)c1 | 75.7%
CSc1nc2ncncc2[nH]1 | 102%
Nc1c2c(c(O)c3c1=C(CO)C=N3)=NCCS2=O (stereo unspecified) | -96.7% (active)
CC(C)=CCc1cc2c(cc1O)C1=C(C(=O)C3=C(NCCS3(=O)=O)C1=O)C(C=C(C)C)O2 (stereo unspecified) | 32.9%
CC/C=C\C[C@H]1C/C=C2/C(=O)C=C[C@@H]2C/C=C\CCCC(=O)O1 | 10.6%

Reference: PubChem BioAssay (NCI)
